# Test results as given in PubChem BioAssay (Tox21).
# Results filed as inconclusive are left out. Unmarked numbers belong to inactive results. Calls follow the shape of the full dose curve.
# Molecular target: Progesterone receptor (Homo sapiens) (UniProt P06401)
# Assay: qHTS assay to identify small molecule agonists of the progesterone receptor (PR) signaling pathway (AID 1346784); also: nearly all actives have a fitted effect of over 30% in size
# Settings: PR-UAS-bla HEK293T, beta-lactamase FRET ratio, 16 h; series mostly up to 92.4 µM; activation: at the top concentration
# Outline: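 Compounds were tested for PR agonism in HEK 293T cells bearing a beta-lactamase gene under UAS control. Treatment lasted 16 hr at 37C; signal came from fluorescence of a FRET substrate.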
# % is scaled to controls: 0 for no effect and ±100 for the full control effect.
# Progesterone receptor (Homo sapiens), sequence (P06401 whole entry, looked up): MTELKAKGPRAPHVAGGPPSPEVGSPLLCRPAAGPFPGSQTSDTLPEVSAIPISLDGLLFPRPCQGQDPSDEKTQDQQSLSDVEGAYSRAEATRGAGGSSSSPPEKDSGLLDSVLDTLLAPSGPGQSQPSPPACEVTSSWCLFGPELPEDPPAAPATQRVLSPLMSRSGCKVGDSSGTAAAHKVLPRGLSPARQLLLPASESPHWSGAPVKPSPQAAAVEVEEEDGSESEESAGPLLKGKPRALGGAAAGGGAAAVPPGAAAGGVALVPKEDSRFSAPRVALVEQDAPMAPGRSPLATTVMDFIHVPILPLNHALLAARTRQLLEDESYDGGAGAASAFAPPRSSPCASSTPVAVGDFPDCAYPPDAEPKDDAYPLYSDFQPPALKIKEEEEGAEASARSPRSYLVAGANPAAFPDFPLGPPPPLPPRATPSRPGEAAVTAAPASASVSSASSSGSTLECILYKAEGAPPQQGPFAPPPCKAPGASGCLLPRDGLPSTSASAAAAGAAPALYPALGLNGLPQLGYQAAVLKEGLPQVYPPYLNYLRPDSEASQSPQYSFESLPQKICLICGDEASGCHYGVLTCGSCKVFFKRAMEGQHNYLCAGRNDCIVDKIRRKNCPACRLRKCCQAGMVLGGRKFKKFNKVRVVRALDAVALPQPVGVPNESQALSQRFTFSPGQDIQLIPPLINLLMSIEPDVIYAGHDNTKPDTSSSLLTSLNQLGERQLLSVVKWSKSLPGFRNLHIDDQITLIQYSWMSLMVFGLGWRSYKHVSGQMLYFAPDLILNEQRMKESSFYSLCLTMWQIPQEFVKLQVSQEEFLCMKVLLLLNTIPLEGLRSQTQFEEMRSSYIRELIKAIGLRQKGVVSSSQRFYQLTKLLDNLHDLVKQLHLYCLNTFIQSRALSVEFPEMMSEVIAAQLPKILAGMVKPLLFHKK
row,SMILES,activation
1,Cc1ccc(C)cc1,1.37%
2,COC(=O)c1ccccc1C,-0.0239%
3,Cc1ccc(C(C)C)cc2c(C)ccc1-2,-0.619% [at 42.5 µM]
4,CCc1ccc(Br)cc1,0.174%
5,CC(C)NC[C@@H](O)COc1ccc(CC(N)=O)cc1,0.698% [at 42.5 µM]
6,CCC(C)[O-].CCC(C)[O-].CCOC(=O)/C=C(/C)[O-].[Al+3],-3.33%
7,COC(C)=O,-0.236%
8,CC(C)CCOC(=O)/C=C/c1ccccc1,0.198%
9,Cc1cccc(C)c1NC(=O)c1ccc(N)cc1,3.49% [at 42.5 µM]
10,C=CCn1c(=O)n(CC=C)c(=O)n(CC=C)c1=O,-1.06%
11,O[C@@H]([C@H](O)[C@H](O)CBr)[C@H](O)CBr,2.12%
12,CC(C)Cn1cnc2c(N)nc3ccccc3c21,1.05% [at 19 µM]
13,CC(C)CCCCCOC(=O)CCS,5.39%
14,CCCC[P+](C)(CCCC)CCCC,-2.19%
15,Sc1nc2ccccc2s1,2%
16,O=C(/C=C/c1ccc(O)c(O)c1)O[C@@H](C(=O)O)[C@@H](OC(=O)/C=C/c1ccc(O)c(O)c1)C(=O)O,1.83%
17,NC[C@H]1O[C@H](O[C@H]2[C@H](O[C@@H]3O[C@H](CO)[C@@H](O)[C@H]3O)C(O)[C@H](N)C[C@@H]2N)[C@H](N)[C@@H](O)[C@@H]1O (stereo partly specified),14.9% [at 8.39 µM]
18,Cc1c(C)c2c(c(C)c1O)CC[C@@](C)(CCC[C@H](C)CCC[C@H](C)CCCC(C)C)O2,-0.186%
19,Cc1c(F)c(N2CCNC(C)C2)cc2c1c(=O)c(C(=O)O)cn2C1CC1 (stereo unspecified),0.904% [at 42.5 µM]
20,OC[C@@H](O)[C@@H](O)CO,1.54%
21,CCCCCc1ccc(Cl)cc1,-2.08%
